An excerpt weighted towards active compounds, which were near 6.7% of everything screened.
C diff HTS – C. difficile growth inhibitors, primary screen, HTS; AID 1259249, 2017; Clostridium difficile clinical isolate growth, OD600, 24 h; active compounds read low; growth activity, negative = inhibition, % at 16 µg/mL (by protocol); 86,000 compounds, 0.25% hits;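 active = mean growth activity at or below -80% and every replicate also at or below -80%; inconclusive = mean at or below -80% but some replicate above -80%; inactive = mean growth activity above -80%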
Pf Dd2 growth – P. falciparum Dd2 growth inhibitors, primary screen, SYBR Green fluorescence, single dose replicates | activity change, % at 10 µM | 94,000 compounds, 2.3% hits | 72 h; active compounds read low | AID 1159554, 2015; in the data active = activity change below about -80%; inconclusive = no clear call, values can overlap the other calls
T cruzi growth-1 – T. cruzi intracellular proliferation inhibitors, primary screen, cell-based, beta-gal Tulahuen parasites, NIH3T3 host, luminescence; T. cruzi beta-gal in NIH3T3, GalScreen luminescence, 90 h; inhibition, % at 8.34 µM; 77,000 compounds, 5.9% hits; AID 624255, 2012;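 active = mean inhibition above about 93%, with at least 55% of replicates each passing it, limit read from the data, passing the limit was not always enough; inconclusive = only one of those two conditions holds; inactive = neither condition holds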
T cruzi growth-2 – T. cruzi intracellular proliferation inhibitors, confirmation, cell-based, NIH3T3 host, beta-gal parasite, luminescence, cherry-pick; T. cruzi beta-gal in NIH3T3, GalScreen luminescence, 90 h; 5,600 compounds, 72% hits; inhibition, % at 8.35 µM; AID 651739, 2012; shares compounds with T cruzi growth-1;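 active = mean replicate inhibition above about 95% and at least 55% of replicates individually reaching it, limit read from the data; inconclusive = only one of the two criteria is met; inactive = neither criterion is met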
T cruzi growth-3 – inhibitors of intracellular T. cruzi replication, confirmation, NIH3T3 host cells, beta-gal parasites, cherry-pick, set 2 | shares compounds with T cruzi growth-1 | T. cruzi beta-gal in NIH3T3, GalScreen luminescence, 90 h | inhibition, % at 2.09 µM | 5,600 compounds, 21% hits | AID 651740, 2012;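 active = mean inhibition above about 95%, with at least 55% of replicates also reaching it, limit read from the data; inconclusive = meets just one of the two conditions; inactive = meets neither condition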
NIH3T3 tox – cytotoxicity in mouse NIH/3T3 fibroblasts, confirmation, cytotoxicity control for T. cruzi proliferation inhibitor project, cell-based, cherry-pick, single point; shares compounds with T cruzi growth-1; NIH/3T3 viability, CellTiter-Glo ATP luminescence, 90 h; cytotoxicity (signal decrease), % at 8.35 µM; 5,600 compounds, 14% hits; AID 651742, 2012;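 active = mean signal decrease across replicates above about 35% based on untreated-well scatter, with enough replicates individually passing, limit read from the data; inconclusive = no rule stated though some were filed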
3T3 cytotox 2 – NIH/3T3 fibroblast cytotoxicity, confirmation, cytotoxicity control, cell-based, cherry-pick, single point, set 2 | 5,600 compounds, 56% hits | NIH/3T3 viability, CellTiter-Glo ATP luminescence, 90 h | AID 651744, 2012 | inhibition, % at 24.9 µM | shares compounds with T cruzi growth-1;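 active = mean loss of cell viability signal at or above a set limit, and enough replicates individually reaching it; inconclusive = meets only the mean limit or only the replicate share; inactive = meets neither condition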
A number is an active result; n = inactive; u = inconclusive; x = no result given.

SMILES	C diff HTS	Pf Dd2 growth	T cruzi growth-1	T cruzi growth-2	T cruzi growth-3	NIH3T3 tox	3T3 cytotox 2
C[C@H](CO)N1C[C@H](C)[C@@H](CN(C)Cc2ccccc2)Oc2ccc(NS(=O)(=O)c3ccc(F)cc3)cc2CC1=O	n	n	109	96	n	n	n
CCCC#Cc1ccc2c(c1)O[C@@H](CN(C)C(=O)C1CCCCC1)[C@H](C)CN([C@H](C)CO)S2(=O)=O	n	n	n	x	x	x	x
O=C(C[C@@H]1CC[C@@H]2[C@H](COC[C@@H](O)CN2Cc2cc(F)cc(F)c2)O1)NC1CCC1	n	n	n	x	x	x	x
C[C@H](CO)N1C[C@H](C)[C@@H](CN(C)Cc2ccc3c(c2)OCO3)Oc2ncc(/C=C/c3ccccc3)cc2C1=O	n	n	n	x	x	x	x
COc1ccc(NC(=O)Nc2ccc3c(c2)[C@@H]2C[C@@H](CC(=O)NCc4ccc5c(c4)OCO5)O[C@H](CO)[C@@H]2O3)cc1	n	n	n	x	x	x	x
COc1ccc(S(=O)(=O)N(C)C[C@H]2Oc3ccc(NC(=O)Nc4ccc(C(F)(F)F)cc4)cc3C(=O)N([C@@H](C)CO)C[C@H]2C)cc1	n	n	u	99	n	45	81
CCC(=O)N[C@@H]1C=C[C@@H](CC(=O)NCc2ccc(OC)cc2)O[C@H]1CO	x	n	n	x	x	x	x
CC(C)NC(=O)N(C)C[C@@H]1OCCCC[C@H](C)Oc2ccc(N(C)C)cc2C(=O)N([C@H](C)CO)C[C@H]1C	n	n	n	x	x	x	x
C[C@@H]1CCCCO[C@H](CN(C)Cc2ccc(C(F)(F)F)cc2)[C@@H](C)CN([C@H](C)CO)C(=O)c2cc(NC(=O)c3ccncc3)ccc2O1	n	n	n	x	x	x	x
CCC(=O)N1C[C@@H](O)COC[C@H]2O[C@H](CC(=O)N3CCCCC3)CC[C@@H]21	n	n	n	x	x	x	x
N#C[C@H]1[C@H](c2ccc(C#Cc3ccc(F)cc3)cc2)[C@H](CO)N1C(=O)C1CCCC1	n	n	104	101	n	n	82
COc1ccc(S(=O)(=O)Nc2ccc3c(c2)C(=O)N([C@H](C)CO)C[C@H](C)[C@@H](CN(C)S(=O)(=O)c2ccc(C)cc2)OCCCC[C@@H](C)O3)cc1	x	n	x	x	x	x	x
Cc1noc(C)c1S(=O)(=O)Nc1ccc2c(c1)CC(=O)N([C@@H](C)CO)C[C@@H](C)[C@H](CN(C)C(=O)Nc1ccccc1)O2	n	n	n	x	x	x	x
C[C@@H]1CN([C@@H](C)CO)C(=O)c2cc(NC(=O)Nc3ccc(C(F)(F)F)cc3)ccc2O[C@@H](C)CCCCO[C@@H]1CN(C)Cc1ccc2c(c1)OCO2	n	n	123	98	113	n	n
C/C=C/c1ccc2c(c1)O[C@H](CN(C)Cc1cccnc1)[C@@H](C)CN([C@@H](C)CO)S2(=O)=O	n	n	114	103	105	n	54
C[C@H]1CN([C@@H](C)CO)C(=O)Cc2cc(NC(=O)C3CCCCC3)ccc2O[C@@H]1CN(C)Cc1ccc(-c2ccccc2)cc1	n	n	99	104	n	n	n
COc1cccc(-c2ccc3c(c2)[C@@H]2[C@@H](CCN2C(=O)C2CC2)[C@H](CO)N3)c1	n	n	x	x	x	x	x
C[C@H]1CCCCO[C@H](CN(C)S(=O)(=O)c2ccc(Cl)cc2)[C@@H](C)CN([C@@H](C)CO)C(=O)c2cc(NS(=O)(=O)c3ccc(F)cc3)ccc2O1	n	n	103	u	110	n	n
N#C[C@@H]1[C@H](c2ccc(C3=CCCCC3)cc2)[C@@H](CO)N1S(=O)(=O)c1cccc(F)c1	n	n	98	u	n	n	104
COc1cccc(C(=O)Nc2ccc3c(c2)C(=O)N(C)C[C@@H](OC)[C@H](C)CN(CCc2ccccc2)[C@@H](C)CO3)c1	x	n	92	108	n	n	n
COc1cccc(-c2ccc([C@@H]3[C@H](CO)N4CCCCN(Cc5cncnc5)C[C@@H]34)cc2)c1	n	n	n	x	x	x	x
Cc1ccc(S(=O)(=O)N(C)C[C@H]2Oc3c(NC(=O)Nc4ccc(F)cc4)cccc3C(=O)N([C@H](C)CO)C[C@@H]2C)cc1	n	n	n	x	x	x	x
COc1ccc(NC(=O)Nc2ccc3c(c2)C(=O)N([C@@H](C)CO)C[C@@H](C)[C@@H](CN(C)Cc2ccccc2)OCCCC[C@H](C)O3)cc1	n	n	102.7	106.4	n	n	n
C[C@H](CO)N1C[C@H](C)[C@@H](CN(C)Cc2ccccc2)Oc2c(NC(=O)Nc3ccc(C(F)(F)F)cc3)cccc2C1=O	n	n	n	x	x	x	x
CCCN(C)C[C@H]1OCCCC[C@@H](C)Oc2ccc(NS(=O)(=O)c3ccccc3)cc2C(=O)N([C@H](C)CO)C[C@H]1C	n	n	n	x	x	x	x
SMILES	C diff HTS	Pf Dd2 growth	T cruzi growth-1	T cruzi growth-2	T cruzi growth-3	NIH3T3 tox	3T3 cytotox 2
CCCNC(=O)C[C@H]1CC[C@@H]2[C@H](COC[C@@H](O)CN2C(=O)Nc2ccc(Cl)c(Cl)c2)O1	n	n	n	x	x	x	x
COc1ccc2c3c([nH]c2c1)[C@H](CO)N(C(C)=O)CC31CN(C(C)=O)C1	n	n	x	x	x	x	x
COCC(=O)N1CC[C@@H]2[C@@H](CO)N(C)c3ccc(-c4ccccc4)cc3[C@@H]21	n	n	98	104	n	n	n
C[C@H]1CN([C@@H](C)CO)S(=O)(=O)c2ccc(C3=CCCC3)cc2O[C@H]1CN(C)Cc1cncnc1	n	n	n	x	x	x	x
COc1cccc(CNC(=O)C[C@H]2C=C[C@@H](NC(C)=O)[C@@H](CO)O2)c1	n	n	n	x	x	x	x
CN1CCN(C(=O)C[C@H]2C[C@@H]3c4cc(NC(=O)C5CCOCC5)ccc4O[C@@H]3[C@H](CO)O2)CC1	n	n	n	x	x	x	x
C[C@@H]1CN([C@H](C)CO)C(=O)c2cc(NC(=O)Nc3cccc4ccccc34)ccc2O[C@@H](C)CCCCO[C@H]1CN(C)S(=O)(=O)c1ccc(Cl)cc1	n	u	n	x	x	x	x
COc1cccc(-c2ccc3c(c2)O[C@@H](CN(C)Cc2cncnc2)[C@H](C)CN([C@H](C)CO)S3(=O)=O)c1	n	n	u	u	n	39	72
C[C@H](O)C#Cc1ccc([C@H]2[C@@H](CO)N3CCCCN(CC4CC4)C[C@H]23)cc1	n	n	n	x	x	x	x
COc1cccc(S(=O)(=O)N2C[C@H](O)COC[C@H]3O[C@H](CC(=O)N4CCOCC4)CC[C@@H]32)c1	x	n	n	x	x	x	x

Screens deposited in PubChem BioAssay by Broad Institute.
